# Data as given in PubChem BioAssay (NCI).
# About 83,000 compounds went through this panel and 20% of them were active in at least one assay; those are over-represented in the sample as a whole.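 Interpretation: 100, growth as untreated; towards 0, rising growth inhibition; 0, no net growth; 0 to -100, cell death. Compounds scoring below 10 were considered active.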 A number with no mark means an inactive call. Active and inactive are the calls of the source.
# Columns and labels:
# Test in all cases: NCI-60 one-dose screen, 48 h (100 = growth as untreated, 0 = no growth, -100 = all killed)
# Conditions in all cases: 10 µM unless noted
# [1] = system: NCI-H23 lung
# [2] = system: NCI-H226 lung
# [3] = system: NCI-H322M lung
# [4] = system: HOP-62 NSCLC
# [5] = system: NCI-H460 lung
# [6] = system: HOP-92 NSCLC
# [7] = system: NCI-H522 lung
# [8] = system: A549/ATCC NSCLC
# [9] = system: 786-0 renal
# [10] = system: COLO 205 colon
# [11] = system: DU-145 prostate
# [12] = system: K-562 leukemia
# [13] = system: MALME-3M melanoma
# [14] = system: MDA-MB-231 breast
# [15] = system: RXF 393 renal
# [16] = system: SF-268 CNS
# [17] = system: SF-295 CNS
# [18] = system: SF-539 CNS
# [19] = system: UACC-257 melanoma
# [20] = system: M14 melanoma
SMILES,growth [1],growth [2],growth [3],growth [4],growth [5],growth [6],growth [7],growth [8],growth [9],growth [10],growth [11],growth [12],growth [13],growth [14],growth [15],growth [16],growth [17],growth [18],growth [19],growth [20]
O=C(Nc1cccc(C2=NCCN2)c1)c1ccc(OCCCOc2ccc(C(=O)Nc3cccc(C4=NCCN4)c3)cc2)cc1,1.27% (active),52.8%,-0.261% (active),57.4%,6.54% (active),18.8%,-18.6% (active),-55.3% (active),58.1%,-18.7% (active),9.35% (active),27.2%,-82% (active),-10.5% (active),-19.9% (active),25.9%,52.1%,-43.7% (active),-11% (active),30.4%
COc1cccc(CNCCN2C(=O)c3ccc4c5c(ccc(c35)C2=O)C(=O)N(CCNCc2cccc(OC)c2)C4=O)c1,87.2%,95.8%,89.9%,105%,46.8%,99.9%,86.9%,46.2%,81%,53.7%,113%,8.7% (active),26.3%,78.1%,87%,74.1%,113%,97.8%,79.1%,71.7%
CC(=O)[C@@H]1CC[C@]2(C(N)=O)CC[C@]3(C)[C@H](CC[C@@H]4[C@@]5(C)CCC(=O)C(C)(C)[C@@H]5CC[C@]43C)[C@@H]12,95.1%,102%,99.3%,92%,101%,103%,87.2%,96.3%,89.6%,102%,105%,88.4%,112%,95.8%,109%,95.4%,93.8%,99.5%,93.6%,93.4%
O=C1Nc2cc(-c3ccncc3)ccc2/C1=C/c1ccc[nH]1,58.5%,78.5%,84%,105%,98.9%,104%,75.2%,101%,102%,112%,88.1%,98.3%,65.8%,65.2%,93.1%,94.5%,102%,91.9%,114%,
